IEC-6 tox: cytotoxicity in IEC-6 intestinal epithelial cells, primary screen, cytotoxicity control for KLF5 inhibitor project, cell-based, luminescence. hit rate 0.78% among 290,000. inhibition, % at 5 µM. AID 1825, 2009. IEC-6 cytotoxicity, luminescence viability;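 also: 0% = plate median of test compound wells and 100% = cytotoxic reference compound wells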
KLF5 inhibitor: KLF5 expression inhibitors, primary screen, DLD-1 cells, luminescence; DLD-1 KLF5 promoter-luciferase reporter; inhibition, % at 5 µM; hit rate 0.23% among 290,000; AID 1700, 2009;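 active = inhibition above a per-plate limit of that plate's mean compound inhibition plus 3 SD, cut at about 60% in these data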;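 also: 0% = DMSO wells and 100% = LY294002 at 200 µM; higher means less KLF5 promoter-driven luciferase light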
BaF3 parental: parental Ba/F3 cell viability inhibition, counter-screen for JAK2V617F inhibitor project, murine pro-B, CellTiter-Glo luminescence | CellTiter-Glo ATP luminescence | inhibition, % at 5.6 µM | hit rate 1.1% among 220,000;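 active = inhibition above a per-campaign cutoff, the mean inhibition of all tested compounds plus 3 SD, cut at about 27% in these data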;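 also: 0% = DMSO wells and 100% = JAK Inhibitor I control wells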
Ba/F3 V617F tox: reduced viability of JAK2V617F-dependent Ba/F3 cells, primary screen, JAK2V617F inhibitor project, cell-based, Ba/F3 EpoR-JAK2V617F, luminescence | ATP luminescence | inhibition, % at 5.6 µM | hit rate 1.1% among 220,000 | AID 1446, 2008;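 active = inhibition above the campaign mean plus 3 SD over all tested compounds, cut at about 24% in these data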;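 also: cytokine-independent growth of Ba/F3 cells driven by EpoR plus mutant JAK2; 0% = DMSO-treated cells and 100% = JAK inhibitor I control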
APP 5UTR inh: inhibitors of APP translation via 5'UTR reporter, primary screen, APP 5'UTR luciferase, SH-SY5Y cells | SH-SY5Y APP 5'UTR-luciferase reporter, luminescence | inhibition, % at 2 µM | hit rate 0.82% among 190,000 | AID 1285, 2008;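 active = inhibition above a set limit, derived from the sample mean plus 3 SD, cut at about 45% in these data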
IEC-6 tox confirm: cytotoxic compounds in IEC-6 epithelial cells, confirmation, cytotoxicity control, cell-based, luminescence. hit rate 63% among 1,900. inhibition, % at 5 µM. shares compounds with IEC-6 tox. IEC-6 rat intestinal epithelial viability. AID 1907, 2009;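 also: 0% = vehicle and 100% = reference cytotoxic drug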
* marks the source's active call; other numbers are inactive results. Compounds with a hit are over-represented: about 1.8% of the library has one in this group of screens. Rule as the data show it, unless noted: active = inhibition above about 22%; inactive = the rest.

How did CN(C)c1cccc(/C=C(\C#N)c2ccccc2)c1 do in these assays?
IEC-6 tox: 77*; KLF5 inhibitor: -25; BaF3 parental: 76*; Ba/F3 V617F tox: 81*; IEC-6 tox confirm: 56*

What do the screens show for `CC(C)(C)c1ccc(-n2nc(C#N)c(Cl)cc2=O)cc1`?
IEC-6 tox: 52*; KLF5 inhibitor: 11; BaF3 parental: -11; Ba/F3 V617F tox: 15; APP 5UTR inh: 94*; IEC-6 tox confirm: 11

Results for COc1ccc(OCc2cc(/C=N\NC(=O)c3ccccc3)ccc2OC)cc1 ?
IEC-6 tox: 33*; KLF5 inhibitor: 4; IEC-6 tox confirm: 9

How did O=C(/C=C/c1ccccc1)Nc1ccc2c(c1)OCCO2 do in these assays?
IEC-6 tox: 0; KLF5 inhibitor: -51; BaF3 parental: 6; Ba/F3 V617F tox: -1; APP 5UTR inh: -152

What do the screens show for `O=C(O)CC1S/C(=N/N=C/C=C/c2ccccc2[N+](=O)[O-])NC1=O` (stereo not drawn)?
IEC-6 tox: -3; KLF5 inhibitor: -37; BaF3 parental: 4; Ba/F3 V617F tox: -1; APP 5UTR inh: 2

What do the screens show for `Cc1ccc(C(=O)Sc2cccccc2=O)cc1`?
IEC-6 tox: 99*; KLF5 inhibitor: 31; IEC-6 tox confirm: 101*

What do the screens show for `Cc1nc(C)c(-c2csc(Nc3ccc(N)cc3)n2)s1`?
IEC-6 tox: 4; KLF5 inhibitor: 4

How did COc1ccc(CNn2c(-c3ccccc3F)nc3ccccc3c2=O)cc1OC do in these assays?
IEC-6 tox: -1; KLF5 inhibitor: -9; BaF3 parental: 8; Ba/F3 V617F tox: 2; APP 5UTR inh: -3

What do the screens show for `COc1ccc(N2CCCC2)c(NC(=O)c2ccc([N+](=O)[O-])o2)c1`?
IEC-6 tox: 33*; KLF5 inhibitor: -11; IEC-6 tox confirm: 13

What do the screens show for `O=C(O)c1nn(CCOc2c(Cl)cccc2Cl)c(=O)c2ccccc12`?
IEC-6 tox: 40*; KLF5 inhibitor: 29; IEC-6 tox confirm: 18

What do the screens show for `S=c1c2c(nc3nc[nH]n13)CCC2`?
IEC-6 tox: -5; KLF5 inhibitor: 10; BaF3 parental: 2; Ba/F3 V617F tox: -3

Results for CCCN1CCC(=NNc2ccc(S(N)(=O)=O)cc2[N+](=O)[O-])CC1 ?
IEC-6 tox: -8; KLF5 inhibitor: 3; BaF3 parental: 7; Ba/F3 V617F tox: 3; APP 5UTR inh: -7

What do the screens show for `O=C(CSc1nc2ccccc2c(=O)[nH]1)Nc1ccccc1C(F)(F)F`?
IEC-6 tox: 29*; KLF5 inhibitor: -13; IEC-6 tox confirm: 18

Results for COc1ccc(Nc2c3c(nc4ccccc24)CCC3)cc1 ?
IEC-6 tox: 12; KLF5 inhibitor: 0

Results for COCCCNC(=O)Cn1cc(/C=C(\C#N)C(=O)NC2CC2)c2ccccc21 ?
IEC-6 tox: -9; KLF5 inhibitor: -70

What do the screens show for `CCN(c1ccccc1)S(=O)(=O)c1ccc(NC(=O)c2nc(S(C)(=O)=O)ncc2Cl)cc1`?
IEC-6 tox: 100*; KLF5 inhibitor: 41; IEC-6 tox confirm: 12

How did Cc1ccc(NS(=O)(=O)c2ccc(-c3cnc(C4CC4)o3)cc2)cc1 do in these assays?
IEC-6 tox: 56*; KLF5 inhibitor: 30; IEC-6 tox confirm: 32*

How did O=C(N/N=C/c1cccnc1)c1cc(-c2ccc(Br)cc2)nc2ccccc12 do in these assays?
IEC-6 tox: 26*; KLF5 inhibitor: 11; IEC-6 tox confirm: 21

What do the screens show for `Cc1ccc(S(=O)(=O)N(Cc2ccccc2)c2ccccc2C(=O)N2CCCCC2)cc1`?
IEC-6 tox: -1; KLF5 inhibitor: 2

How did Cc1ccccc1CN(C)Cc1cc(=O)oc2c(C)c(C)ccc12 do in these assays?
IEC-6 tox: 28*; KLF5 inhibitor: -22; IEC-6 tox confirm: 18

How did O=C(Cc1ccccc1)NC1CCSc2ccccc21 (stereo not drawn) do in these assays?
IEC-6 tox: -5; KLF5 inhibitor: -40

What do the screens show for `CC(C)C(=O)NC(c1cccc([N+](=O)[O-])c1)c1ccc2cccnc2c1O` (stereo not drawn)?
IEC-6 tox: 25*; KLF5 inhibitor: 79*; IEC-6 tox confirm: 67*

How did O=C(NCc1cccnc1)C1CC(c2ccccc2O)=NO1 (stereo not drawn) do in these assays?
IEC-6 tox: -2; KLF5 inhibitor: -7

What do the screens show for `Cc1ccc(-n2ncc(C(=O)Nc3cc(Cl)cc(Cl)c3)c2C2CCNCC2)cc1C`?
IEC-6 tox: 98*; KLF5 inhibitor: 52; BaF3 parental: 86*; Ba/F3 V617F tox: 95*; APP 5UTR inh: 79*; IEC-6 tox confirm: 97*

How did COc1cccc(CNCCSc2nnnn2C)c1OC do in these assays?
IEC-6 tox: 3; KLF5 inhibitor: -13; BaF3 parental: -1; Ba/F3 V617F tox: -3; APP 5UTR inh: 1

How did O=c1c2oc3ccccc3c2ncn1Cc1ccccc1F do in these assays?
IEC-6 tox: 34*; KLF5 inhibitor: -27; BaF3 parental: -1; Ba/F3 V617F tox: -5; APP 5UTR inh: -4; IEC-6 tox confirm: 12

Results for COc1cc(CN2CCc3ccccc3C2)ccc1O ?
IEC-6 tox: 30*; KLF5 inhibitor: 19; BaF3 parental: 103*; Ba/F3 V617F tox: 97*; IEC-6 tox confirm: 16

Results for CCN(CC(=O)N1CCOCC1)S(=O)(=O)c1ccc2ccccc2c1 ?
IEC-6 tox: -2; KLF5 inhibitor: -56

Results for COC(=O)CN(C)C(=O)c1ccc2nc(Cc3cccc(Cl)c3)oc2c1 ?
IEC-6 tox: 2; KLF5 inhibitor: -116

Results for Cc1ccc2nc(Br)c3c(c2c1)OC(CBr)C3 (stereo not drawn) ?
IEC-6 tox: -1; KLF5 inhibitor: -8

Results for CN1CCc2ccc(NC(=O)c3ccc(C(F)(F)F)cc3)cc2C1 ?
IEC-6 tox: -10; KLF5 inhibitor: -31
